Shown are actives, neighbours in structure and some others; about 0.64% of the full set was active somewhere.
PKM2 activator – PKM2 (human) enzyme activation | P14618 | purified PKM2, Kinase-Glo ATP luminescence, activation; response scale: 0% is enzyme alone, no compound | Potency, µM (highest dose often 57.5 µM), without a hit: top-dose activation, most hits filed as activators | 260,000 tested, 0.34% active | AID 1631; also: potency is read from the fitted curve at half-maximal effect; % is scaled to controls: 0 for no effect and ±100 for the full control effect; nearly all actives have a fitted effect of over 55% in size
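ATP formation by purified human PK-M2, quantified via coupled luciferase luminescence after 1 h at room temperature with 0.1 mM ADP and 0.5 mM PEP final.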
EPAC1 antagonist – blocks human EPAC1 exchange factor; O95398; EPAC1 GEF assay, Rap1b-BODIPY-GDP exchange fluorescence; Potency, µM (series often up to 115 µM), inactives show top-dose activity change, negative = inhibition, actives largely listed as inhibitors; 360,000 tested, 0.14% active; AID 720709;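 also: potency is read from the fitted curve at half-maximal effect; plate controls were vehicle for no effect and positive control for full effect; nearly all actives have a fitted effect of over 50% in size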
EPAC2 ag – EPAC2 (human) agonism; 360,000 tested, 0.079% active; Potency, µM (highest dose often 154 µM), without a hit: top-dose activation, usual class: activators; Q8WZA2; EPAC2 activation, biochemical qHTS; response scale: 100% = 6.5 mM cAMP response; AID 720711; also: potency is read from the fitted curve at half-maximal effect; nearly all actives have a fitted effect of over 50% in size
Target sequence (Q8WZA2 whole entry, looked up): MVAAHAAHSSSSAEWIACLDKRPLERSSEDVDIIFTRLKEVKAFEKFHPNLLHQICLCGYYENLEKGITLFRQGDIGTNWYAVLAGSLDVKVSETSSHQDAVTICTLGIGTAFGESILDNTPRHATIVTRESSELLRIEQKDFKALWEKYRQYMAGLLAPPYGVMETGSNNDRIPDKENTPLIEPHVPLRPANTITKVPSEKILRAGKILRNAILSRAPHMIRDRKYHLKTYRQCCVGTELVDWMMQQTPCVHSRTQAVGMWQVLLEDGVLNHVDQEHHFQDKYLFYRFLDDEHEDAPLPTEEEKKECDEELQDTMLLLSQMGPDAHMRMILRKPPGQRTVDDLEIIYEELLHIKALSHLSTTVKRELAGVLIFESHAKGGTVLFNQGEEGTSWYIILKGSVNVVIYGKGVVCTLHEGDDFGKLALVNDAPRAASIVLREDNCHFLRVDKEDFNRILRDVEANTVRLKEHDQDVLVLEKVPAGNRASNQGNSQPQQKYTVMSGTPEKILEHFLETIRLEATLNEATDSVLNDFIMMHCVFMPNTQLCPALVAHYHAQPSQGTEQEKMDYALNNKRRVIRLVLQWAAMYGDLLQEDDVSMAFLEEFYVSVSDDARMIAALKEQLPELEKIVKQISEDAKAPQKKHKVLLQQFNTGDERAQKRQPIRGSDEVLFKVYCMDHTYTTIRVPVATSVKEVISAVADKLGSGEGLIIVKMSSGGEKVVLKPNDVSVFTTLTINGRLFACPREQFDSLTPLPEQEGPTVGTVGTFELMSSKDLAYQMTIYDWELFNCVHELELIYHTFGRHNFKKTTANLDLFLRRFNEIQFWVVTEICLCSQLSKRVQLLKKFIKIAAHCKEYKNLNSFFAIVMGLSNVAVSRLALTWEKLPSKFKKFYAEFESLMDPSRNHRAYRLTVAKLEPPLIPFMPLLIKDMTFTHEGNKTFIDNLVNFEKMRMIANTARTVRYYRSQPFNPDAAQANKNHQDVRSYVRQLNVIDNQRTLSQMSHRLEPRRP
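Exchange assay: 100 nM EPAC2 with 250 nM Rap1B-BODIPY-GDP and 50 uM GDP. Fluorescence (ex 480/em 540 nm) read every 5 min for 30 min at room temperature. Data normalized to 6.5 mM cAMP as agonist control.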
EPAC2 antag – EPAC2 (human) antagonism; Q8WZA2; EPAC2 GEF exchange of Rap1B-BODIPY-GDP, fluorescence; Potency, µM (top dose mostly 114 µM), for the others: at the highest dose activity, negative = inhibition, usual class: inhibitors; 360,000 tested, 0.18% active; AID 720708; also: potency is read from the fitted curve at half-maximal effect; % is scaled to controls: 0 for no effect and ±100 for the full control effect; nearly all actives have a fitted effect of over 45% in size
IL2 activator – IL-2 activation; IL-2 activation reporter assay, cell-based qHTS; stimulated with anti-CD3/CD4/CD28 beads; in transgenic mouse T cells; activation, % (series mostly up to about 46 µM); 360,000 tested, 0.065% active; in the data active = activation above about 50%; inconclusive = mostly about 30% to 49%; also: 0% is about no effect
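Readout: EGFP and DsRed signals by fluorescent plate cytometry. Unstimulated transgenic mouse T cells received compound 60 min before antibody-bead stimulation, then incubated 18 h at 37 degrees C.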
EPAC1 agonist – agonists of human EPAC1; Potency, µM (doses to about 154 µM), inactives show at the highest dose activation, usual class: activators; 360,000 tested, 0.073% active; EPAC1 agonist qHTS, biochemical assay; response scale: 100% = response to 6.5 mM cAMP; O95398; also: potency is read from the fitted curve at half-maximal effect; nearly all actives have a fitted effect of over 60% in size
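Multi-concentration qHTS readout: loss of Rap1B-bound BODIPY-GDP fluorescence driven by 100 nM EPAC1 with excess GDP (50 uM), monitored kinetically at room temperature; agonist response expressed relative to 6.5 mM cAMP.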
An asterisk follows results filed as active; ? = inconclusive; / = not tested or not shown; [ ] = remark or other dose. Unless noted, calls follow the shape of the dose curve; as a rule, active = well fitted curve in the direction sought with a large enough effect; inconclusive = small, poorly fitted or top-dose-only effect, or another doubt; inactive = no such curve, though single readings can be large; an effect the other way counts as inactive or inconclusive.

SMILES	PKM2 activator	EPAC1 antagonist	EPAC2 ag	EPAC2 antag	IL2 activator	EPAC1 agonist
C[C@@H]1CCCCO[C@H](CN(C)C(=O)Nc2cccc3ccccc23)[C@@H](C)CN([C@H](C)CO)C(=O)c2cc(NC(=O)c3ccccc3)ccc2O1	/	-3.0%	-0.5%	-1.6%	-3.0	-12.5%
Clc1ccccc1Cn1nnc2c(NCC3CC3)ncnc21	8.91µM*	-1.2%	9.0%	-1.1%	-1.5	6.4%
CCOC(=O)C1=C(COC(=O)c2cc(S(=O)(=O)N(C)C)ccc2C)NC(=O)NC1C (configuration not stated)	/	-3.9%	2.5%	-6.6%	-0.3	8.3%
C=CCc1cccc(CNc2nc3ccccc3n2CCC)c1O	28.2µM*	-6.2%	4.2%	-5.0%	-3.3	18.4%
COc1ccc(CC(=O)NNC(=O)COc2ccc(Cl)cc2C)cc1S(=O)(=O)N1CCOCC1	/	-9.1%	-1.2%	-0.6%	1.0	-8.9%
O=C1COc2ccc(S(=O)(=O)N3CCc4ccccc43)cc2N1	14.1µM*	-2.8%	6.2%	-11.1%	1.6	1.4%
Cc1ccc(S(=O)(=O)NC[C@H]2O[C@@H](n3ccc(N)nc3=O)[C@H](O)[C@@H]2O)s1	/	8.3%	7.9%	7.3%	-2.8	-13.5%
COc1ccc(NC(=O)COC(=O)Cc2c(F)cccc2Cl)cc1	-2.8%	7.5%	9.7%	5.9%	-0.5	-2.6%
CNS(=O)(=O)c1ccc2ccccc2c1	-12.4%	-3.4%	4.2%	-5.5%	2.2	12.0%
Cc1nc2ccccc2n1CCC(=O)O	-5.9%	0.9%	-5.5%	3.8%	0.4	-6.4%
O=C(NCCN1CCOCC1)c1ccc(NC(=O)C2COc3ccccc3O2)cc1 (configuration not stated)	-3.0%	-1.5%	-3.5%	5.7%	-0.3	-0.1%
COc1ccc(/C=C2\N=C(SC)N(c3ccccc3OC)C2=O)cc1	-3.9%	5.6%	15.2%	17.8µM*	0.5	-2.2%
O=C(NC1CCCCC1)C1c2ccccc2OCC(=O)N1C1CC1 (configuration not stated)	/	-9.7%	9.8%	8.9%	-0.4	6.9%
O=C(O)c1[nH]c2ccccc2c1C(c1cc(Cl)cc([N+](=O)[O-])c1O)c1c(C(=O)O)[nH]c2ccccc12	-0.8%	25.1µM*	-4.1%	-6.6%	-2.0	-4.6%
Cc1cc(C)c2nc(N3C(=O)C(O)=C(C(=O)c4ccco4)C3c3ccco3)sc2c1 (configuration not stated)	-11.4%	50.1µM*	5.3%	-6.9%	-1.4	-11.6%
Cc1ccc(-c2csc3nc(C)n(-n4c(C)ccc4C)c(=O)c23)o1	14.1µM*	0.5%	19.8%	17.4%	0.9	5.0%
CCCCC(=O)NC(=S)NNC(=O)c1ccc(OC)cc1	8.3%	13.1%	-11.1%	-8.7%	3.0	-2.0%
O=S(=O)(c1cnc(Cl)c(Cl)c1)N1CCCc2ccccc21	-13.9%	6.9%	3.9%	-0.7%	-3.8	10.0%
Cc1ccc(NS(=O)(=O)c2c(C)nc3sccn3c2=O)cc1	10µM*	-28.4%	-7.1%	-15.0%	-2.5	-21.5%
Cc1cccc2c(N=Nc3ccccc3)c(O)[nH]c12	/	52.8%	-61.0%	-8.1%	257.5*	-119.1%
Cc1nc2ccc(NS(=O)(=O)c3ccc(C)c(C)c3)cc2s1	?	0.1%	9.6%	9.6%	-1.7	4.9%
CCOc1ccc(NC(=NCc2ccc3c(c2)OCO3)SC2CC(=O)N(c3ccc(C(=O)O)cc3)C2=O)cc1 (configuration not stated)	17.4%	28.2µM*	1.4%	-14.6%	0.2	?
CC(=O)Nc1cccc(C(=O)/C=C/c2ccc(/C=C/C(=O)c3cccc(NC(C)=O)c3)cc2)c1	-2.6%	/	/	/	/	/
CC(Sc1ccc([N+](=O)[O-])cn1)C(=O)Nc1nccs1 (configuration not stated)	6.31µM*	-8.2%	-0.9%	16.2%	0.2	-21.7%
CC(=O)Nc1cccc(C(=O)/C=C/c2ccc(F)cc2)c1	-2.3%	79.4µM*	9.1%	-7.2%	-3.9	-3.0%
SMILES	PKM2 activator	EPAC1 antagonist	EPAC2 ag	EPAC2 antag	IL2 activator	EPAC1 agonist
Cc1occc1-c1nnc(SCC(=O)c2c[nH]c3ccccc23)n1C	25.1µM*	-6.5%	-7.6%	6.0%	-0.7	-2.5%
Cc1sc2ncnc(N=Nc3c(O)[nH]c4ccccc34)c2c1C	-9.1%	3.6%	-1.2%	4.1%	12.5	-2.7%
Cc1ccc([C@@H]2CC=C(C(=O)O)[C@H](c3ccc(C(C)(C)C)cc3)N2S(=O)(=O)c2ccc(C)cc2)cc1	/	28.2µM*	-14.2%	?	0.0	-24.3%
Cc1nc2ccccc2n2c(O)c(CC(=O)O)cc12	8.4%	25.8%	112µM*	46.0%	-2.6	?
Cc1nc2cc(NC(=O)C3(C)CCCN(C(C)C)C3)ccc2o1 (configuration not stated)	/	10.2%	-4.2%	1.2%	0.1	-4.4%
N#C/C(=C/c1cccn1-c1cccc(C(=O)O)c1)c1ccc(Cl)cc1	2.9%	-12.0%	-1.9%	39.8µM*	0.7	-9.4%
C[C@H](CO)N1C[C@H](C)[C@@H](CN(C)C(=O)CN2CCOCC2)Oc2cc(Br)ccc2S1(=O)=O	/	14.3%	-3.1%	0.0%	-1.9	1.2%
O=C(NC1CCCCCCC1)c1ccc(Br)o1	-11.7%	-3.9%	8.8%	8.1%	-2.9	1.0%
Cc1ccccc1NS(=O)(=O)c1ccc(C(=O)NCC2CCCO2)cc1 (configuration not stated)	/	1.8%	-2.6%	-1.2%	1.1	4.1%
COc1ccc(N(C(=O)c2ccco2)S(=O)(=O)c2ccc(F)cc2)cc1	-3.2%	9.7%	9.4%	5.5%	-0.3	14.2%
COc1cc(/C=C2/SC(=S)NC2=O)ccc1OS(=O)(=O)c1ccc(C)cc1	3.0%	44.7µM*	4.3%	39.8µM*	1.5	9.7%
CCOc1ccc2oc(C(=O)N(C)CCc3ccc(OC)c(OC)c3)c(C)c2c1	/	-7.6%	0.0%	-11.8%	0.4	-10.5%
O=C(c1ccc(F)cc1)N1CCN(S(=O)(=O)c2ccc3c(c2)OCCO3)CC1	/	10.6%	9.5%	-3.1%	5.9	-9.0%

Screening results: PubChem, National Center for Advancing Translational Sciences (NCATS)
